Assay [1] in a line: ZIKV-mCherry secondary qHTS for Zika virus inhibitors (AID 1347158). Also: top concentration of the series differs between compounds. A digest of the protocol:
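This orthogonal imaging screen measured ZIKV-mCherry infection of Vero cells exposed to compound, MOI 1, 48-72 h. Percent infection came from segmented nuclei scored mCherry-positive above 3 SD of negative controls.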
In general terms: Quantitative high-throughput screening tests each substance at several concentrations.

In assay [2] the test system is Zika virus NS2B-NS3 protease (linked). The experiment in a line: 384 well plate NINDS AMC confirmatory qHTS for Zika virus inhibitors (AID 1347163). Also: nearly all actives have a fitted effect of over 50% in size. Also: potency is read from the fitted curve at half-maximal effect.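 As to activity change, negative = inhibition: linked protease at 5 30 or 60 nM final depending on run; fluorescence of AMC released from Ac-VKTGKR-AMC peptide cleaved by the protease; top concentration of the series differs between compounds; 0% = no-inhibitor control and -100% = no-enzyme control.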 A digest of the protocol:
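Enzyme (5, 30 or 60 nM final) first met test compounds for ~15 min. The AMC-tagged peptide Ac-VKTGKR-AMC followed at 30 microM. Fluorescence was then recorded at 25 min and scaled against no-enzyme and no-inhibitor wells.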

For assay [3], the target named is Lysine-specific demethylase 5B (Homo sapiens) (UniProt Q9UGL1). The experiment in a line: Optimization screen for KDM5B Histone Demethylases FDH coupled qHTS against the LOPAC library (AID 1347166). Also: 0% is about no effect. The following applies: KDM5B demethylation, FDH-coupled NADH fluorescence (FDH is formaldehyde dehydrogenase); at 57.5 µM (top of the series). Summed up:
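KDM5BDeltaAP (200nM final) in 50mM HEPES pH 7.5, 0.01% Tween-20 was preincubated with compound for 10 min at room temperature. A substrate mix of 12.5uM H3K4Me3, 25uM a-ketoglutarate, ascorbate, Fe2+, NAD+ and formaldehyde dehydrogenase was then added. NADH fluorescence (340/450 nm) was read initially and after 30 min.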

A short description of assay [4]: Tertiary RLuc qRT-PCR qHTS assay for Zika virus inhibitors (AID 1347169). Also: nearly all actives have a fitted effect of over 55% in size. Also: potency is read from the fitted curve at half-maximal effect. A digest of the protocol: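 Luminescence read-out: live-cell Renilla luciferase substrate applied to infected Vero cells, signal measured after 1-1.5 hrs. Cells had received compound before ZIKV-RLuc (Cambodian strain, MOI 1-2) infection and were incubated 48-72 hrs at 37 degrees C.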
(In qPCR the cycle at which signal appears reflects the starting amount.)

The nature of assay [5]: Confirmatory screen NINDS Rhodamine qHTS for Zika virus inhibitors (AID 1347161). Also: nearly all actives have a fitted effect of over 60% in size. Also: potency is read from the fitted curve at half-maximal effect.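 As to activity change, negative = inhibition: purified Zika NS2B-NS3 protease with linked NS2B cofactor domain and Rhodamine110 peptide substrate; plate controls were no-inhibitor control for no effect and no-enzyme control for full effect.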 Summed up: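 Aprotinin served as in-plate control. Conditions: 25 nM linked NS2B-NS3, pH 8.0 Tris buffer, titrated compounds, 15 min preincubation and 15 min reaction with 1.5 microM Rhod110 substrate at room temperature.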
Assay [6] concerns Zika virus NS2B-NS3 protease (linked construct). The experiment in a line: 384 well plate NINDS Rhodamine confirmatory qHTS for Zika virus inhibitors (AID 1347164).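 Also: fluorescence from protease cleavage of Ac-LKRR-rhodamine 110 substrate; nearly all actives have a fitted effect of over 65% in size.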 Also: potency is read from the fitted curve at half-maximal effect.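 As to activity change, negative = inhibition: top concentration of the series differs between compounds; plate controls were no-inhibitor control for no effect and no-enzyme control for full effect.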 A digest of the protocol: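 Fluorescence read at ex 485 nm/em 538 nm, 25 min after adding 10 microM Ac-LKRR-Rd substrate at room temperature in the dark; signal normalized to no-enzyme and no-inhibitor controls. Enzyme final 5, 30 or 60 nM; compounds, ~15 min preincubation.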

Assay [7] in a line: Vero cells viability qHTS for Zika virus inhibitors (AID 1347167). Also: potency is read from the fitted curve at half-maximal effect. A digest of the protocol:
(§1)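 qHTS titration; 24-48 h compound exposure, 37 degrees C/5% CO2; DMEM, 4% FBS; CellTiter Glo ATP luminescence.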

Assay [8] can be described thus: HepG2 cells viability qHTS for Zika virus inhibitors (AID 1347168). Also: % is scaled to controls: 0 for no effect and ±100 for the full control effect. A digest of the protocol: as §1
For assay [9], the system named is Zika virus NS2B-NS3 protease (linked construct). The experiment in a line: Primary screen NINDS Rhodamine qHTS for Zika virus inhibitors (AID 1347160). Also: % is scaled to controls: 0 for no effect and ±100 for the full control effect; nearly all actives have a fitted effect of over 55% in size. Summed up:
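Each compound, titrated, sat 15 min with 25 nM linked protease before 1.5 microM Rhodamine110 substrate went in. Fluorescence gain over the next 15 min, in pH 8.0 Tris with Tween 20, gave Hill-fitted curves.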

Assay [10] is described as follows: OV-KATE Cancer Cell Toxicity qHTS against the NCATS CANVASS Library (AID 1347345). Also: % is scaled to controls: 0 for no effect and ±100 for the full control effect. Summed up:
(§2)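 Toxicity is measured over 72 h of compound exposure at 37 degrees C under 5% CO2. Each well holds 1000 cells, pre-incubated for 4 hours before dosing across an 11-point range. CellTiter-Glo luminescence gives viability.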

The nature of assay [11]: HPAF-II Cancer Cell Toxicity qHTS against the NCATS CANVASS Library (AID 1347346). Also: % is scaled to controls: 0 for no effect and ±100 for the full control effect; nearly all actives have a fitted effect of over 55% in size. Summed up:
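Using 1000 HPAF-II cells per well, we titrated compounds over 11 concentrations for 72 h at 37 degrees C/5% CO2, with bortezomib as control. Cell survival was quantified by CellTiter-Glo luminescence.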

Assay [12] can be described thus: UWB1.289 Cancer Cell Toxicity qHTS against the NCATS CANVASS Library (AID 1347347). Also: nearly all actives have a fitted effect of over 60% in size. The following applies: outcome: dose series up to 38.3 µM. A digest of the protocol:
as §2

Assay [13] can be described thus: OV-SAHO Cancer Cell Toxicity qHTS against the NCATS CANVASS Library (AID 1347348). Also: % is scaled to controls: 0 for no effect and ±100 for the full control effect; nearly all actives have a fitted effect of over 55% in size. A digest of the protocol:
as §2

A short description of assay [14]: Panc-1005 Cancer Cell Toxicity qHTS against the NCATS CANVASS Library (AID 1347349). Also: % is scaled to controls: 0 for no effect and ±100 for the full control effect; nearly all actives have a fitted effect of over 60% in size. A digest of the protocol:
as §2

Assay [15] can be described thus: SW1088 Cancer Cell Toxicity qHTS against the NCATS CANVASS Library (AID 1347350). Also: nearly all actives have a fitted effect of over 75% in size. The following applies: outcome: dose series up to 76 µM. Summed up:
as §2

The nature of assay [16]: U-118MG Cancer Cell Toxicity qHTS against the NCATS CANVASS Library (AID 1347351). Also: % is scaled to controls: 0 for no effect and ±100 for the full control effect. Summed up: as §2
A short description of assay [17]: COV-362 Cancer Cell Toxicity qHTS against the NCATS CANVASS Library (AID 1347352). Also: % is scaled to controls: 0 for no effect and ±100 for the full control effect. Summed up: (§3)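 Using an ATP-based luminescent reagent after three days of treatment, toxicity is scored across an eleven-concentration range in wells holding 1000 cells each.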
Assay [18] can be described thus: A2780 Cisplatin Sensitive Ovarian Cancer Cell Toxicity qHTS against the NCATS CANVASS Library (AID 1347353). Also: nearly all actives have a fitted effect of over 60% in size. Particulars: A2780 ovarian cancer viability, ATPLite luminescence, 72 h; at 91.4 µM (top of the series) unless noted. A digest of the protocol:
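Quantitative HTS format: eleven compound concentrations applied to pre-seeded cells, 72 h incubation at 37 °C, then ATP detection by luminescence.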

A short description of assay [19]: UWB1.289-WTBRCA1 Cancer Cell Toxicity qHTS against the NCATS CANVASS Library (AID 1347354). The following applies: UWB1.289-WTBRCA1 viability, CellTiter-Glo luminescence, 72 h; at 76 µM (top of the series) unless noted. A digest of the protocol: as §3
A short description of assay [20]: Confirmatory screen GU Rhodamine qHTS for Zika virus inhibitors qHTS (AID 1347157). Also: potency is read from the fitted curve at half-maximal effect; nearly all actives have a fitted effect of over 70% in size. A digest of the protocol: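 Noncovalent NS2B hydrophilic domain/NS3 protease complex (25 nM final) in 10 mM Tris-HCl pH 8.0, 0.01% Tween 20, preincubated 15 min with compounds (up to 114 microM), then 1.5 microM Rhodamine110 substrate. Fluorescence change over 15 min fitted to 4-parameter Hill.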

Molecules are shown by their SMILES. Records with an inconclusive call do not appear. A number with no mark means an inactive call. Active and inactive are the calls of the source. Calls follow the shape of the dose curve; as a rule, active = well fitted curve in the direction sought with a large enough effect; inconclusive = small, poorly fitted or top-dose-only effect, or another doubt; inactive = no such curve, though single readings can be large; an effect the other way counts as inactive or inconclusive.

Lysine-specific demethylase 5B (Homo sapiens), sequence (Q9UGL1 whole entry, looked up): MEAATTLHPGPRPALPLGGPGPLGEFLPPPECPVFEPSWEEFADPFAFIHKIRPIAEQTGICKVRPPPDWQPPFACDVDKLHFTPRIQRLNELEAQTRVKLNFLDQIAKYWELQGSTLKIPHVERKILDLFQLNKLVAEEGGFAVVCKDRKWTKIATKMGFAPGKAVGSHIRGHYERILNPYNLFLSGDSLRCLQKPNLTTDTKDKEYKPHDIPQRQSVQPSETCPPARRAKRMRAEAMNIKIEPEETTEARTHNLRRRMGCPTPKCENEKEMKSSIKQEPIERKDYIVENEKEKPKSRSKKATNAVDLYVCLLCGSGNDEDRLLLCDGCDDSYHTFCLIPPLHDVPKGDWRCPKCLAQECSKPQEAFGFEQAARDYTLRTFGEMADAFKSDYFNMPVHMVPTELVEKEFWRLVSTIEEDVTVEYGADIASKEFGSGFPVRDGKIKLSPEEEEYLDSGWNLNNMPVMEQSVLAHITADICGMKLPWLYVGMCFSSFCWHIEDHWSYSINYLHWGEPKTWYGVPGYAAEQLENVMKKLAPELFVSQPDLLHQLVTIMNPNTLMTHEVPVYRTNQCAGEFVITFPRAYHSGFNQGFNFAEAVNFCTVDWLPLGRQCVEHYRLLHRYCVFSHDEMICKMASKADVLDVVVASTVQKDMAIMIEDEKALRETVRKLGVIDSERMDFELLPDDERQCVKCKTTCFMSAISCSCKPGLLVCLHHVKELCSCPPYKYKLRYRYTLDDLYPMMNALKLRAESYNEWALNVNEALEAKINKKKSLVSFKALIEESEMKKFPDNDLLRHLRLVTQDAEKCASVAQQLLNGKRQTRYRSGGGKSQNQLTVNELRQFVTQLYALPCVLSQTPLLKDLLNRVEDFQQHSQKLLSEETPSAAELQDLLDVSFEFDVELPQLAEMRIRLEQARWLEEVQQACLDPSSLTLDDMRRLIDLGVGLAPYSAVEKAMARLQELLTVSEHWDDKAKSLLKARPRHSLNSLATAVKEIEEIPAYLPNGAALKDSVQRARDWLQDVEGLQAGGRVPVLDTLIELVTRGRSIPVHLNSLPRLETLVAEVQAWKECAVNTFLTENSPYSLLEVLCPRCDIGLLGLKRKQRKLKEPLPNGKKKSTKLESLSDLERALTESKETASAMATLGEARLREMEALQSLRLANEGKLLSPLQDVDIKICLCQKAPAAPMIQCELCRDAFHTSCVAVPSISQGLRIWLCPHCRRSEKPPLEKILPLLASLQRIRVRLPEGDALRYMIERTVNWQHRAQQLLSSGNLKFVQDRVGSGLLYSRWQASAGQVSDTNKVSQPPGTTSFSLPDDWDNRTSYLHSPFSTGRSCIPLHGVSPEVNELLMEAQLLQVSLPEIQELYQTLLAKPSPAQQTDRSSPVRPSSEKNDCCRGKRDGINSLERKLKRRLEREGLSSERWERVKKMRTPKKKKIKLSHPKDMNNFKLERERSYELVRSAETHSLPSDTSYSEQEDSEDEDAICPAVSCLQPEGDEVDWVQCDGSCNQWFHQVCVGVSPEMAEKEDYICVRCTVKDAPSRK

With `Cc1nc(N=Nc2cc(S(=O)(=O)O)c3cc([N+](=O)[O-])cc(S(=O)(=O)O)c3c2)c(COP(=O)(O)O)c(C=O)c1O`, the Potency entry in [1] and in assay [4] was “inactive” each time. The Potency in assay [2] is 31.6 µM (active). The activity, negative = inhibition in [3] was -12.7%.
As for `CCCCCCCC/C=C\CCCCCCCC(=O)NCCc1ccc(O)c(O)c1`, the Potency in assay [5] was 19.6 µM (active); in [2] it was 1.12 µM (active); in assay [6], 3.16 µM (active); in [7], 8.27 µM (active). Further, in assay [3], the activity, negative = inhibition was -22.3%.
For `O=C1NC(=O)c2cc(Nc3ccccc3)c(Nc3ccccc3)cc21`, the Potency entry in assay [1], in assay [6] and in assay [7] was “inactive” in each case. Further, the Potency in assay [2] was 12.6 µM (active). Moreover, the activity, negative = inhibition in assay [3] is -17.6%. The compound was called inactive in assay [8].
As for `CCCc1c(OCCCOc2ccc(OCC(=O)O)cc2)ccc(C(C)=O)c1O`, the Potency result in assay [1] and in assay [7] was “inactive” in each case. Moreover, the Potency in assay [5] was 3.5 µM (active); in [2], 355 µM (active); in assay [6], 50.1 µM (active). In addition, the activity, negative = inhibition in assay [3] is -6.32%. Also, in assay [8], the compound was classed as inactive.
Consider `CC(=O)O[C@H]1Cc2ccccc2N(C(N)=O)c2ccccc21`, for which the activity, negative = inhibition in [3] was -5.85%.
The same measure, in the same setting: to `NC1(C(=O)O)CCCCC1` belongs -8.23%.
Consider `COc1cc2c(CCNC(C)=O)c[nH]c2cc1O`, for which the Potency result in assay [5], in assay [7] and in assay [4] was “inactive” throughout. Moreover, the compound was called inactive in assay [8].
With `CCSC(=N)N`, the activity, negative = inhibition in assay [3] was -5.42%.
`CC(=O)NCCc1c[nH]c2ccc(O)cc12`: the compound was called inactive in assay [9], in assay [10], in [11], in [12], in assay [13] and in [14]. The compound was called inactive in assay [15], in assay [16] and in assay [17]. The activity, negative = inhibition in assay [3] is -23.2%. Moreover, the outcome in assay [18] is “inactive [at 46.1 µM]”; in assay [19], “inactive [at 38.3 µM]”.
As for `C=CCN1CCc2c(cc(O)c(O)c2Br)[C@@H](c2ccccc2)C1`, the Potency in assay [6] is 8.91 µM (active); in [4] it was 11.7 µM (active). Further, the Potency entry in assay [7] was “inactive”. Also, in [8], the outcome was inactive.
With `Nc1nc2ccc(Cl)cc2c2nc(-c3ccco3)nn12`, the Potency result in [2] and in assay [7] was “inactive” each time. In assay [8], the compound was called inactive.
Regarding `O=C(O)Cc1c[nH]c2ccc(O)cc12`, the compound was called inactive in assay [9], in assay [10], in assay [11], in assay [12], in assay [13] and in assay [14]. In addition, the result in assay [15], in assay [16], in assay [17], in [18] and in [19] was inactive.
As for `N[C@H](C(=O)O)[C@H](Cc1ccccc1)C(=O)O`, the activity, negative = inhibition in assay [3] was -9.48%.
As to `O=C(O)c1ccccc1Nc1cccc(OCc2ccc3ccccc3n2)c1`, the values for the Potency in assay [5], in [2] and in [6] were 3.49 µM (active), 158 µM (active) and 63.1 µM (active), respectively. Besides, the activity, negative = inhibition in [3] is -2.34%. Moreover, the Potency result in assay [7] is “inactive”. Moreover, the outcome in assay [8] was inactive.
Regarding `Cc1nc(N=Nc2ccc(S(=O)(=O)O)cc2S(=O)(=O)O)c(COP(=O)(O)O)c(C=O)c1O`, the Potency in [20] was 7.94 µM (active); in assay [2] it was 39.8 µM (active); in [6], 3.98 µM (active). Moreover, in assay [1], the Potency result is “inactive”. The activity, negative = inhibition in [3] was -11.6%. Besides, the activity change, negative = inhibition in [4] is 33.6% [at 5.25 µM].
On to `NC/C=C\C(=O)O`, for which, in assay [3], the activity, negative = inhibition is 3.97%.
For the compound `O=C1Nc2ccc(I)cc2/C1=C/c1cc(Br)c(O)c(Br)c1`, the Potency in assay [2] is 89.1 µM (active); in assay [6] it was 2.51 µM (active). For the same compound, the activity, negative = inhibition in assay [3] was -25%.
Take `O=c1[nH]c(=S)[nH]c(-c2ccccc2)c1Cc1c(O)ccc2ccccc12`: the Potency entry in [1], in assay [7] and in assay [4] was “inactive” each time. In addition, the Potency in assay [5] is 3.49 µM (active); in assay [6] it was 70.8 µM (active). The activity, negative = inhibition in assay [3] was -27.4%. Besides, the result in assay [8] was inactive.
For `Nc1ncnc2c1ncn2C1CCCC1`, the activity, negative = inhibition in assay [3] is -3.1%.
Consider `[Li+]`, for which the activity, negative = inhibition in assay [3] is -3.55%.
Same read-out and setting: to `O=C(O)C1=CCNCC1` belongs -12.8%.
Regarding `Nc1ccc(-c2ccc3ccccc3n2)cc1`, the Potency entry in assay [5], in assay [7] and in [4] was “inactive” each time. In addition, the compound was called inactive in assay [8].
Turning to `CCCN(CCc1ccccc1)C1CCc2c(O)cccc2C1` (stereo not drawn), the activity, negative = inhibition in assay [3] was -0.152%.
Turning to `Cc1cccc(C(=O)NCN2CCN(c3ccccc3C#N)CC2)c1`, in assay [4], the Potency entry was “inactive”.
Still for that read-out and setting: to `Cn1c(=O)c2[nH]c(-c3ccc(S(=O)(=O)O)cc3)nc2n(C)c1=O` belongs “inactive”.

Values taken from PubChem BioAssay (NCATS).
